Assay [1] addresses Transcription factor E2F1 (Homo sapiens) (UniProt Q01094). Kind of assay: ATG_E2F_CIS: Attagene CIS-FACTORIAL HepG2 Assay for human E2F Transcription Factor 1 (AID 2282935). The note with it: HepG2 Attagene cis-reporter, E2F reporter RNA transcripts; actives raise or lower the signal. In short, it runs like this: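 Measures reporter transcript levels via RT-PCR with capillary electrophoresis detection in HepG2 cells harboring cis-regulated reporter units; 24 h post-dose; bidirectional curve fitting with DMSO as baseline.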

Assay [2] is described as follows: ATG_E_Box_CIS: Attagene CIS-FACTORIAL HepG2 Assay for human Enhancer Box (E-box) (AID 2282936). As to conditions: HepG2 E-box cis-reporter transcription, actives raise or lower the signal. In short, it runs like this: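 First, HepG2 cells receive multiple cis-regulated reporter constructs by transient transfection. Next, chemicals are applied for 24 h. Finally, reporter mRNA is quantified via RT-PCR and capillary electrophoresis, with DMSO as baseline.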

The nature of assay [3]: ATG_M_61_CIS: Attagene CIS-FACTORIAL HepG2 Assay for M61 Transcription Factor (Internal Marker) (AID 2282937). As to conditions: HepG2 Attagene CIS-FACTORIAL M61 internal marker reporter; actives raise or lower the signal. In a few lines: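 Using transiently transfected HepG2 liver cells, reporter transcript levels were assessed 24 h post-dosing by RT-PCR and capillary electrophoresis. Changes in either direction were fitted relative to DMSO controls.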

Assay [4] can be described thus: ATG_EGR_CIS: Attagene CIS-FACTORIAL HepG2 Assay for human Early Growth Response 1 (EGR1) (AID 2282938). The note with it: HepG2 Attagene CIS-FACTORIAL EGR reporter mRNA; actives raise or lower the signal. In a few lines:
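Fluorescent capillary-electrophoresis signal of reporter cDNA fragments serves as read-out. HepG2 cells bear transiently transfected cis-promoter reporter units and are exposed 24 h; gain- or loss-of-signal is fitted against DMSO.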

Assay [5] can be described thus: ATG_M_19_CIS: Attagene CIS-FACTORIAL HepG2 Assay for M19 Transcription Factor (Internal Marker) (AID 2282939). As to conditions: HepG2 Attagene CIS-FACTORIAL M19 internal marker reporter; actives raise or lower the signal. In a few lines:
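Readout: fluorescent reporter-transcript fragments by capillary electrophoresis after RT-PCR. Human HepG2 liver cells carried transfected MRTU constructs reporting endogenous transcription-factor activity; exposure 24 h. Gain or loss of signal fitted relative to DMSO.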

Assay [6] is described as follows: ATG_ERE_CIS: Attagene CIS-FACTORIAL HepG2 Assay for Estrogen Response Element (ERE) (AID 2282940). The note with it: HepG2 ERE cis-reporter, Attagene RNA transcript; actives raise or lower the signal. In a few lines:
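Readout: reporter mRNA induction by RT-PCR, FAM-labelled primer extension, HpaI digestion and capillary electrophoresis, 24 h after dosing transfected HepG2 cells. Endogenous transcription factors act on cis-element-regulated reporters. Gain or loss fitted against DMSO.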

Assay [7] is described as follows: ATG_Ets_CIS: Attagene CIS-FACTORIAL HepG2 Assay for human Erythroblast Transformation Specific (ETS) (AID 2282941). The note with it: HepG2 ETS cis-reporter transcription, actives raise or lower the signal. In short, it runs like this:
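After transient cis-reporter transfection, HepG2 cells receive test chemical for 24 h. Reporter mRNA levels, measured by RT-PCR and capillary electrophoresis fluorescence, are analysed bidirectionally relative to the DMSO baseline.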

Assay [8] addresses Hepatocyte nuclear factor 3-beta (Homo sapiens) (UniProt Q9Y261). Kind of assay: ATG_FoxA2_CIS: Attagene CIS-FACTORIAL HepG2 Assay for human Forkhead box A2 (FOXA2) (AID 2282942). The note with it: HepG2 cis-reporter transcription factor activity, 24 h; actives raise or lower the signal. In a few lines:
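Fluorescence signal of reporter cDNA fragments, separated by capillary electrophoresis, reflects endogenous transcription factor activity in transfected HepG2 after 24 h. Both increases and decreases fitted against DMSO.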

The nature of assay [9]: ATG_FoxO_CIS: Attagene CIS-FACTORIAL HepG2 Assay for human Forkhead box O (FoxO) (AID 2282943). The note with it: HepG2 Attagene cis-reporter, FoxO element, mRNA; actives raise or lower the signal. In a few lines:
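HepG2 cells transiently transfected with cis-element-driven reporter units report endogenous FoxO activity. After 24 h chemical exposure, reporter mRNA quantified by RT-PCR, fluorescent labeling, HpaI digestion and capillary electrophoresis; bidirectional fit versus DMSO.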

The nature of assay [10]: ATG_GATA_CIS: Attagene CIS-FACTORIAL HepG2 Assay for human GATA Binding Protein (AID 2282944). As to conditions: HepG2 GATA cis-element reporter, Attagene multiplex mRNA; actives raise or lower the signal. In a few lines: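 Read-out: fluorescent reporter mRNA fragments resolved by capillary electrophoresis after RT-PCR. Human liver HepG2 cells carried transiently transfected cis-regulated reporter constructs; chemicals incubated 24 h; gain or loss of signal fitted relative to DMSO.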

The nature of assay [11]: ATG_GLI_CIS: Attagene CIS-FACTORIAL HepG2 Assay for human Zinc Finger Protein GLI1 (AID 2282945). As to conditions: HepG2, Attagene cis-factorial reporter mRNA, GLI element; actives raise or lower the signal. In a few lines: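 Transiently transfected HepG2 cells report endogenous transcription factor activity via cis-element-driven reporter units. After 24 h compound exposure, reporter mRNA was measured by RT-PCR with capillary electrophoresis; bidirectional fitting against DMSO baseline.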

In assay [12] the target is Bile acid receptor (Homo sapiens) (UniProt Q96RI1). Kind of assay: ATG_IR1_CIS: Attagene CIS-FACTORIAL HepG2 Assay for human Nuclear Receptor Subfamily 1 Group H Member 4 (NR1H4), IR1 submotif (AID 2282946). As to conditions: IR1 reporter transcription, actives raise or lower the signal. In a few lines:
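HepG2 cells transiently transfected with multiple cis-promoter-driven reporter units to measure endogenous transcription factor activity; 24 h exposure. Reporter mRNA read by RT-PCR, FAM labelling, HpaI digestion and capillary electrophoresis. Bidirectional fit versus DMSO.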

Assay [13] can be described thus: ATG_GRE_CIS: Attagene CIS-FACTORIAL HepG2 Assay for human Glucocorticoid Response Elements (GRE) (AID 2282947). As to conditions: HepG2 GRE cis-reporter, Attagene multiplex mRNA; actives raise or lower the signal. In short, it runs like this:
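Endogenous transcription factor activity is read through cis-element reporter constructs transiently transfected into HepG2 cells. After 24 h treatment, labelled RT-PCR products are resolved by capillary electrophoresis; DMSO sets baseline for bidirectional curve fitting.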

The nature of assay [14]: ATG_ISRE_CIS: Attagene CIS-FACTORIAL HepG2 Assay for human Interferon Regulatory Factor 1 (IRF1) binding to an Interferon-Stimulated Response Element (ISRE) (AID 2282948). As to conditions: HepG2 ISRE cis-reporter (Attagene), mRNA transcription readout; actives raise or lower the signal. In short, it runs like this:
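Quantitation relies on labelled RT-PCR fragments separated by capillary electrophoresis. Human HepG2 cells bearing cis-promoter reporter constructs were treated 24 h; DMSO served as baseline for bidirectional fitting.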

A short description of assay [15]: ATG_M_32_CIS: Attagene CIS-FACTORIAL HepG2 Assay for M32 Transcription Factor (Internal Marker) (AID 2282949).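 Note: background control marker of the multiplexed CIS panel rather than a real target.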 As to conditions: HepG2 Attagene cis-factorial M32 reporter, mRNA; actives raise or lower the signal. In a few lines: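 Internal background marker read-out: RT-PCR/capillary electrophoresis fluorescence of reporter transcripts from transiently transfected HepG2 cells after 24 h chemical exposure. Activity fitted bidirectionally relative to DMSO negative control.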

The nature of assay [16]: ATG_M_06_CIS: Attagene CIS-FACTORIAL HepG2 Assay for M06 Transcription Factor (Internal Marker) (AID 2282950). As to conditions: HepG2 Attagene CIS-FACTORIAL M06 internal marker reporter; actives raise or lower the signal. In a few lines:
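Terse: HepG2, transient MRTU transfection (FuGene 6), 24 h dosing; total RNA, oligo(dT) RT, PCR, FAM label, HpaI cut, capillary electrophoresis; bidirectional fit vs DMSO baseline; background-control endpoint.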

The target in assay [17] is Hypoxia-inducible factor 1-alpha (Homo sapiens) (UniProt Q16665). Kind of assay: ATG_HIF1a_CIS: Attagene CIS-FACTORIAL HepG2 Assay for human Hypoxia Inducible Factor 1 (HIF1A) (AID 2282951). The note with it: HepG2 Attagene cis-factorial HIF1a reporter transcription; actives raise or lower the signal. In short, it runs like this:
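Endogenous-TF cis reporter readout, human HepG2 cells, 24 h incubation; mRNA detected via RT-PCR and capillary electrophoresis fluorescence; DMSO-normalised bidirectional fitting.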

The target in assay [18] is Hepatocyte nuclear factor 6 (Homo sapiens) (UniProt Q9UBC0). Kind of assay: ATG_HNF6_CIS: Attagene CIS-FACTORIAL HepG2 Assay for human Hepatocyte Nuclear Factor 6 (HNF6) (AID 2282952). The note with it: HepG2 Attagene cis-factorial HNF6 reporter transcription; actives raise or lower the signal. In short, it runs like this:
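Transiently transfected HepG2 cells expressing cis-regulated reporter transcription units were exposed to chemical for 24 h in a 24-well format. Reporter transcript abundance was determined by fluorescence capillary electrophoresis.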

In assay [19] the target is Heat shock factor protein 1 (Homo sapiens) (UniProt Q00613). Put plainly: ATG_HSE_CIS: Attagene CIS-FACTORIAL HepG2 Assay for human Heat Shock Transcription Factor 1 (HSE) (AID 2282953). As to conditions: HepG2 HSE cis-reporter, Attagene RNA transcription; actives raise or lower the signal. In a few lines:
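Read-out: fluorescence of reporter-specific RT-PCR fragments separated by capillary electrophoresis. HepG2 carrying transfected cis-element reporter units; 24 h dosing; activity fitted in both directions relative to DMSO baseline.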

The nature of assay [20]: ATG_MRE_CIS: Attagene CIS-FACTORIAL HepG2 Assay for human Metal Responsive Element (MRE) (AID 2282954). As to conditions: HepG2 MRE cis-reporter transcription, Attagene multiplex; actives raise or lower the signal. In a few lines: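 Fluorescent reporter fragments separated by capillary electrophoresis give mRNA induction for the MRE unit after 24 h treatment of transfected HepG2 cells. Endogenous transcription-factor activity is read; DMSO serves as negative control and baseline.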

“And” between values parts separate entries of the source, which are not always exact repeats. Equal entries are not always repeated. Some structures have more than one record in an assay (separate samples or runs), and their calls can disagree. The source made the active and inactive calls. Rule for the calls: active = hit-call score of the fitted dose curve at least 0.9, where 1 is the maximum; inactive = score below 0.9.

The results in this text go back to PubChem BioAssay (EPA / NIEHS).

As a reminder, the AC50 is the concentration giving half of the maximal activity seen.

Heat shock factor protein 1 (Homo sapiens), sequence (Q00613 whole entry, looked up, the tested form may be a part): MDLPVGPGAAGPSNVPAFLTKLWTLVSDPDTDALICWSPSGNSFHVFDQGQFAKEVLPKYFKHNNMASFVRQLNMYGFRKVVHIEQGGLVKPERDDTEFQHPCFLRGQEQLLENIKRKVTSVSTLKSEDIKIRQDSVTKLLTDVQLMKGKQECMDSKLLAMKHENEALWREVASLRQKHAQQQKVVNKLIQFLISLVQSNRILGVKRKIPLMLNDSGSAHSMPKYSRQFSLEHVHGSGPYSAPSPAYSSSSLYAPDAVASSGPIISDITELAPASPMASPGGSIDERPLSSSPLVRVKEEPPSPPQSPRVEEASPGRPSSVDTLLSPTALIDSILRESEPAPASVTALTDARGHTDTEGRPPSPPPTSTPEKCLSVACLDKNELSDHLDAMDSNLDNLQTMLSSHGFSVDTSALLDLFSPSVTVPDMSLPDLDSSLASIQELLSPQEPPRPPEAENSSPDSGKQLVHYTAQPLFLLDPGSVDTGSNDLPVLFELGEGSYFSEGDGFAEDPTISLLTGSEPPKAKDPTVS
Hypoxia-inducible factor 1-alpha (Homo sapiens), sequence (Q16665 whole entry, looked up): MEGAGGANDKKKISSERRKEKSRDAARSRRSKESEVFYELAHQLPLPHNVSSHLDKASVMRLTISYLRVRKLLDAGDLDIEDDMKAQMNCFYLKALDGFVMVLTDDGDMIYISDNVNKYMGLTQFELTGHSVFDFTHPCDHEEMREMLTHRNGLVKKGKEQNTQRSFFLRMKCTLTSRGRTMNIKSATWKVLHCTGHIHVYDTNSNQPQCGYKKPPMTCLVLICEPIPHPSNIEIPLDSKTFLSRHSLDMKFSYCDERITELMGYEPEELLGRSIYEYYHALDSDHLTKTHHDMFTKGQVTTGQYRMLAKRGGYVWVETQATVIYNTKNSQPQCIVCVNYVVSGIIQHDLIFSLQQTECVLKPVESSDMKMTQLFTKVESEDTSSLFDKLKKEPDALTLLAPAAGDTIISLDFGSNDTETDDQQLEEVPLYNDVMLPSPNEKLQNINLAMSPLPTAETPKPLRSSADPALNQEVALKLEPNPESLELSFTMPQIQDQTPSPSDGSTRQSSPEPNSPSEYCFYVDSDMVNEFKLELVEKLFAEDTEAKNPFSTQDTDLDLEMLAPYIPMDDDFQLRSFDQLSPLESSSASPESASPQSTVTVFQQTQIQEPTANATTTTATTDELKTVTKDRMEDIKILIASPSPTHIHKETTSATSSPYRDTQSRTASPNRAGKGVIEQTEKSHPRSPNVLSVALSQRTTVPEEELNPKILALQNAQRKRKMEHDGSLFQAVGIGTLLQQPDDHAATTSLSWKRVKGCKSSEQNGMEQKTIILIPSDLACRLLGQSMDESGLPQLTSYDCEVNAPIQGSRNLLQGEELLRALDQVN
Hepatocyte nuclear factor 6 (Homo sapiens), sequence (Q9UBC0 whole entry, looked up): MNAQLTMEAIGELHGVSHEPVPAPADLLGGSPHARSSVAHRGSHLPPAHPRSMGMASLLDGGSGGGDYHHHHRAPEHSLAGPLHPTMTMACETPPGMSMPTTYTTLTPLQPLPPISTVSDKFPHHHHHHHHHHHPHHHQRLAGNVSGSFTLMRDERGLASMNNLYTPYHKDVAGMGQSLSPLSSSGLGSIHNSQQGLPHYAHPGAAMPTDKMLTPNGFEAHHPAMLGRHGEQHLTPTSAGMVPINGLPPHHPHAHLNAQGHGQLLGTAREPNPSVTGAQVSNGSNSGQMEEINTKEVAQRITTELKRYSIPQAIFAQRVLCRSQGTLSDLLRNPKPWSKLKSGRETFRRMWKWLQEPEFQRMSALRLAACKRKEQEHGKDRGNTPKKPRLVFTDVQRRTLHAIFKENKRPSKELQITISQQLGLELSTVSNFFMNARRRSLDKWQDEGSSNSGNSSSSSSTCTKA
Transcription factor E2F1 (Homo sapiens), sequence (Q01094 whole entry, looked up): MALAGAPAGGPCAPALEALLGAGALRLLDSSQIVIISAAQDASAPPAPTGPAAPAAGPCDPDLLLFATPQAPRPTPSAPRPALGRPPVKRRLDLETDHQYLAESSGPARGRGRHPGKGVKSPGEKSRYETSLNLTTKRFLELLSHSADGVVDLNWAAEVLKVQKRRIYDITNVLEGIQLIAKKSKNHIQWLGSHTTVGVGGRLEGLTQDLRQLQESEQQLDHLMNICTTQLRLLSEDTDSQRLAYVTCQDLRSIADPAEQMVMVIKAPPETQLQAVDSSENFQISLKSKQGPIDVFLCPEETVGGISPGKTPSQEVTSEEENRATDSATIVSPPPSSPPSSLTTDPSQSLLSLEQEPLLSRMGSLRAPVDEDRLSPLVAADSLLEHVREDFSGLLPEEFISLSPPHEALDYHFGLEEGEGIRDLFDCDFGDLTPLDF
Bile acid receptor (Homo sapiens), sequence (Q96RI1 whole entry, looked up): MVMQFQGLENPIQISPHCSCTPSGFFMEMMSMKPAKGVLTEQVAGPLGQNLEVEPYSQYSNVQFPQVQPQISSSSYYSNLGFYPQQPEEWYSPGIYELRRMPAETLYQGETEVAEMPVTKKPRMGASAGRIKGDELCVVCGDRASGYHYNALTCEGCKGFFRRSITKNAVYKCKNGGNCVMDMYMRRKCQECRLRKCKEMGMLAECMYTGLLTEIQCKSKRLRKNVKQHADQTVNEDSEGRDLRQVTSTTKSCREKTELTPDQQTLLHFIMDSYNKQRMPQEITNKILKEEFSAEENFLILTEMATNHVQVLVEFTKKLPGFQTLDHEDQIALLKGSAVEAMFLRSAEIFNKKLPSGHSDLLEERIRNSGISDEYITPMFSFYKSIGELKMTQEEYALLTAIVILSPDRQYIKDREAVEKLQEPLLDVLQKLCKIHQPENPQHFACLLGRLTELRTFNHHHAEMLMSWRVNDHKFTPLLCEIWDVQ
Hepatocyte nuclear factor 3-beta (Homo sapiens), sequence (Q9Y261 whole entry, looked up, the tested form may be a part): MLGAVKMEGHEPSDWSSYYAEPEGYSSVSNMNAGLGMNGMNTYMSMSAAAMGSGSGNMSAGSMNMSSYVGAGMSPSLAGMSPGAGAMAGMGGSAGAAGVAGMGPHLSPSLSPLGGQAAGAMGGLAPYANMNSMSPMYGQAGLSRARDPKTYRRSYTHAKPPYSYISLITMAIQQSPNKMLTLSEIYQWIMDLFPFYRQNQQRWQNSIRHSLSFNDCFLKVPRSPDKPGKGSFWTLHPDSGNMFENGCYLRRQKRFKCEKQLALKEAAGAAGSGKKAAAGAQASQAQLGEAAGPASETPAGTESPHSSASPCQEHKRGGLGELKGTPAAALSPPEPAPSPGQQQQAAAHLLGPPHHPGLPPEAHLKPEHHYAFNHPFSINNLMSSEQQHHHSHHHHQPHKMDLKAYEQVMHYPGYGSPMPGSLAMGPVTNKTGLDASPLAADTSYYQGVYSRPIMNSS

For the compound `CCCCCCC(=O)O`, the compound was classed as inactive in [1], in [2], in assay [3], in [4], in [5] and in [6]. Also, the compound was called inactive in [7], in assay [8], in [9], in [10], in assay [11] and in assay [12]. The outcome in assay [13], in assay [14], in assay [15], in assay [16], in assay [17] and in assay [18] was inactive. Also, the outcome in [19] and in assay [20] was inactive.
With `OC1CCC(C2CCCCC2)CC1` (stereo unspecified), the result in assay [1], in assay [2], in assay [3], in assay [4], in assay [5] and in assay [7] was inactive. Moreover, the compound was called inactive in [8], in assay [9], in assay [10], in assay [11], in assay [12] and in assay [14]. For the same compound, the call in [15], in assay [16], in assay [17], in assay [19] and in assay [20] was inactive. The AC50 in [6] is 27 µM (active) and 27.4 µM (active) and 27.5 µM (active); in assay [11], 70.6 µM (active); in [12] it was 100 µM (active); in assay [14], 73.8 µM (active) and 81.2 µM (active); in [17], 100 µM (active); in assay [20], 121 µM (active) and 128 µM (active).
In the case of `CC[C@H](c1ccc(O)cc1)[C@@H](CC)c1ccc(O)cc1`, the result in [1], in assay [2], in assay [3], in [4], in assay [5] and in [7] was inactive. Also, the compound was called inactive in [8], in assay [9], in assay [11], in assay [12], in assay [14] and in [15]. Further, the call in assay [16], in assay [19] and in assay [20] was inactive. Also, the AC50 is 11.1 µM (active) in [4]; 1.02 nM (active) and 3.79 nM (active) and 1.01 nM (active) in assay [6]; 11.1 µM (active) in [12]; 11.1 µM (active) and 17.2 µM (active) in [14]; 11.1 µM (active) in assay [20].
For the compound `CCCCCCCCCCCCc1ccccc1S(=O)(=O)O`, the result in assay [1], in assay [2], in assay [3], in assay [4], in assay [5] and in assay [6] was inactive. Further, the compound was called inactive in assay [7], in assay [8], in assay [9], in assay [10], in [11] and in [12]. Further, the call in [14], in assay [15], in assay [16], in assay [17], in [18] and in assay [19] was inactive. Moreover, in [20], the outcome was inactive.
For `CC(C)(C)c1ccc(O)c(C(C)(C)C)c1`, the compound was called inactive in [1], in assay [2], in assay [3], in assay [4], in [5] and in [6]. Further, the compound was classed as inactive in assay [7], in assay [8], in assay [9], in [10], in assay [11] and in [13]. Besides, the compound was classed as inactive in assay [14], in assay [15], in assay [16], in assay [17], in [19] and in assay [20]. Moreover, the AC50 in [12] is 5.79 µM (active).
On to `CCCCCCCCCCCCCC[N+](C)(C)C`, for which the result in [1], in assay [2], in assay [3], in assay [4], in [5] and in [6] was inactive. Also, the compound was classed as inactive in assay [7], in assay [8], in [9], in assay [11], in assay [12] and in assay [14]. Also, the call in assay [15], in assay [16], in assay [17], in assay [19] and in [20] was inactive. Also, the AC50 in assay [4] was 11.1 µM (active); in assay [12] it was 9.85 µM (active); in assay [20], 8.9 µM (active).
